Shown are actives, neighbours in structure and some others; about 18% of the full set was active somewhere.
IL-1B inflam inh: blocks inflammasome-driven IL-1 beta release; 360,000 compounds, 4.7% hits; activity change, % at 57.5 µM; AID 743279; THP-1 LPS/ATP IL-1B secretion, AlphaLISA, 16 h; stronger effect = lower value; in the data active means activity change below about -50%; inconclusive means mostly about -30% to -49%
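THP-1 cells pretreated 1 hr with compounds (up to 57.5 uM final), then stimulated with LPS (250 ng/mL final) plus ATP (1.25 mM final); secreted IL-1B measured by AlphaLISA after 16 hr, decreased signal indicating inhibition.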
TDP1 cell noCPT: qHTS for Inhibitors of human tyrosyl-DNA phosphodiesterase 1 (TDP1): qHTS in cells in absence of CPT | Potency, µM (titrated, usually from 46.2 µM), most hits filed as inhibitors | 420,000 compounds, 15% hits | DT40 Tdp1-/- hTDP1 cells, no CPT, ATP luminescence, 48 h | AID 686978, 2013; further: nearly all actives have a fitted effect of over 55% in size
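Camptothecin absent (DMSO only). Human TDP1-complemented DT40 knockout cells, 400 cells/well, 37 °C for minimum 48 hr; ATP measured via CellTiter-Glo, 30 min dark incubation, luminescence.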
DT40 TDP1 CPT: DT40-hTDP1 cell growth loss with CPT; Potency, µM (top dose mostly 46.2 µM), hits mostly inhibitors; AID 686979; chicken DT40 Tdp1-/-;hTDP1 cells + 20 nM CPT, ATP luminescence, 48 h; 420,000 compounds, 12% hits; further: nearly all actives have a fitted effect of over 55% in size
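Chicken DT40 Tdp1-/- cells complemented with human TDP1, 400 cells/well, exposed to compounds plus 20 nM camptothecin for at least 48 h at 37 C; viability read as ATP content by CellTiter-Glo luminescence.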
HepG2 tox: counter-screen for TGF-b inhibitors: cytotoxicity in HepG2 cells | 410,000 compounds, 0.76% hits | Potency, µM (highest dose often 46.1 µM), usual class: cytotoxic | HepG2 CAGA-GFP viability, ATP luminescence, 18 h
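HepG2 CAGA-GFP cells (1000/well, DMEM with 1% FBS) received compound, then TGF-beta at 500 pg/mL final, and were incubated 18 hours at 37 degrees C. Viability was read by CellTiter-Glo luminescence. Media-only wells were set as complete cell-killing and DMSO as no toxicity.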
TGFb inhibitor: TGF-b pathway inhibition | AID 588855 | Potency, µM (highest dose often 46.1 µM), hits mostly inhibitors | HepG2 CAGA-GFP TGF-b/SMAD3 reporter, GFP fluorescence, 18 h; TGF-beta stimulated, 500 pg/mL final | 410,000 compounds, 1.2% hits; further: nearly all actives have a fitted effect of over 65% in size
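GFP signal (ex488/em500-530) from TGF-beta-stimulated HEPG2 CAGA-GFP cells, 500 pg/mL final, 18 h at 37 degrees C in DMEM plus 1% FBS, normalized to unstimulated and DMSO-stimulated controls.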
TDP1 block: blocks human tyrosyl-DNA phosphodiesterase 1; AID 485290; recombinant TDP1, AlphaScreen DNA substrate cleavage; 350,000 compounds, 0.28% hits; Q9NUW8; Potency, µM (highest dose often 130 µM), usual class: inhibitors; further: nearly all actives have a fitted effect of over 40% in size
Target sequence (Q9NUW8 whole entry, looked up): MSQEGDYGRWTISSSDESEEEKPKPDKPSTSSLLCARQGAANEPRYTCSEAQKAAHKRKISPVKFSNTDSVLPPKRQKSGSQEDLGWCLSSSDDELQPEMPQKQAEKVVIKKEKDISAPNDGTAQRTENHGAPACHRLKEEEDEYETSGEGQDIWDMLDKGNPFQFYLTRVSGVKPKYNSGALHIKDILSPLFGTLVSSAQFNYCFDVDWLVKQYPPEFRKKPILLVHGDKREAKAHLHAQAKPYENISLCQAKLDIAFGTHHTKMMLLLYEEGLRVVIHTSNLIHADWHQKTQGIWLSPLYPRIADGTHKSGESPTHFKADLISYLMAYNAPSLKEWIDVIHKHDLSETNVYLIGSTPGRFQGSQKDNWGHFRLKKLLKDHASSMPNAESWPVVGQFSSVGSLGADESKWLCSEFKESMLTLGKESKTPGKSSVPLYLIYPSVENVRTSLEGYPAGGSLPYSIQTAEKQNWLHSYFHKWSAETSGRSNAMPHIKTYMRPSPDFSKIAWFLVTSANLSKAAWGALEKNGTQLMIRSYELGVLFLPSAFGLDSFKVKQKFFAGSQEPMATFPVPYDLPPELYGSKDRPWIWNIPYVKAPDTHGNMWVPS
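Here, a 5' biotin and 3' phosphotyrosine-FITC DNA oligonucleotide reports Tdp1 activity: intact substrate bridges AlphaScreen beads, while cleavage leaves a 3' phosphate and drops signal. All incubations at room temperature.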
Hits are given with their value; [ ] = remark or other dose. Unless noted, the call rests on the fitted dose curve; in most records, active means well fitted curve in the direction sought with a large enough effect; inconclusive means small, poorly fitted or top-dose-only effect, or another doubt; inactive means no such curve, though single readings can be large; an effect the other way counts as inactive or inconclusive.

COCCOC1CCN(C(=O)c2cc(COc3ccc(F)cc3F)on2)CC1 was read as IL-1B inflam inh inactive, TDP1 cell noCPT inactive, DT40 TDP1 CPT inactive, HepG2 tox inactive, TGFb inhibitor inactive and TDP1 block inactive.
For COc1ccc(-c2csc3ncnc(N4CCN(c5ccc(OC)cc5)CC4)c23)cc1 the results were IL-1B inflam inh inactive, TDP1 cell noCPT 13µM, DT40 TDP1 CPT 23.1µM, HepG2 tox inactive, TGFb inhibitor inconclusive and TDP1 block inactive.
For Cc1cc(C)c2nc(Cl)c(CN(Cc3ccco3)C(=O)Nc3ccccc3C)cc2c1 the results were IL-1B inflam inh inactive, TDP1 cell noCPT 4.61µM, DT40 TDP1 CPT 5.17µM, HepG2 tox inactive, TGFb inhibitor inconclusive and TDP1 block inactive.
CN(C)CCCn1c2c(c(SCC(=O)Nc3nccs3)nc1=O)CCC2 was read as IL-1B inflam inh inactive, TDP1 cell noCPT inactive, DT40 TDP1 CPT inactive, HepG2 tox inactive, TGFb inhibitor inactive and TDP1 block inactive[0.505 µM].
OC(COc1c(F)cc(Br)cc1F)CN1CCN(c2ccc(F)cc2)CC1 (stereo not drawn) was read as IL-1B inflam inh inactive, TDP1 cell noCPT 18µM, DT40 TDP1 CPT inconclusive, HepG2 tox inactive, TGFb inhibitor inactive and TDP1 block inactive.
`CCOC(=O)COc1ccc(S(=O)(=O)N2CCN(c3ccccc3F)CC2)cc1` gave IL-1B inflam inh inactive, TDP1 cell noCPT inactive, DT40 TDP1 CPT inactive, HepG2 tox inactive, TGFb inhibitor inactive and TDP1 block inactive.
COc1ccc(NC(=O)COc2ccccc2Cl)cc1S(=O)(=O)N1CCCCC1 was read as IL-1B inflam inh inactive, TDP1 cell noCPT inactive, DT40 TDP1 CPT inconclusive, HepG2 tox inactive, TGFb inhibitor inactive and TDP1 block inactive.
`Cc1cccc(NC(=O)CC2S/C(=N/c3nccs3)N(C)C2=O)c1` (stereo not drawn) gave IL-1B inflam inh inactive, TDP1 cell noCPT inactive, DT40 TDP1 CPT inactive, HepG2 tox inactive, TGFb inhibitor inactive and TDP1 block inactive.
For COc1ccc(NC(=O)CN2C(=O)CSc3ccc(S(=O)(=O)N(C)C)cc32)cc1Cl the results were TDP1 cell noCPT inconclusive, DT40 TDP1 CPT 23µM, HepG2 tox inactive, TGFb inhibitor inactive and TDP1 block inactive.
c1ccc(CNCCC(Cc2ccccc2)c2ccco2)cc1 (stereo not drawn) was read as IL-1B inflam inh -79.7, TDP1 cell noCPT 16.4µM, DT40 TDP1 CPT inconclusive, HepG2 tox inactive and TGFb inhibitor 20µM.
`O=c1c(-c2cc(F)cc(F)c2)nc2cncnc2n1-c1ccccc1` gave TDP1 cell noCPT inactive and DT40 TDP1 CPT inactive.
Screening CC(OC(=O)CC1CCCC1)C(=O)Nc1ccc(Cl)cn1 (stereo not drawn) returned IL-1B inflam inh inactive, TDP1 cell noCPT inactive, DT40 TDP1 CPT inactive, HepG2 tox inactive, TGFb inhibitor inactive and TDP1 block inactive.
`O=C(CCCNC(=O)c1ccc(Cl)cc1)NCc1ccccc1Cl` gave IL-1B inflam inh inactive, TDP1 cell noCPT inactive, DT40 TDP1 CPT inactive, HepG2 tox inactive and TGFb inhibitor inactive.
Screening Cc1nn(CCCC(=O)Nc2cc(Oc3ccccc3)cc([N+](=O)[O-])c2)c(C)c1[N+](=O)[O-] returned IL-1B inflam inh -50.2, TDP1 cell noCPT inconclusive, DT40 TDP1 CPT inconclusive, HepG2 tox inactive, TGFb inhibitor inconclusive and TDP1 block inactive.
CN(C)CCN1CCN(C2CN(Cc3ccccc3)S(=O)(=O)C2)CC1 (stereo not drawn) was read as IL-1B inflam inh inactive, TDP1 cell noCPT inactive, DT40 TDP1 CPT inactive, HepG2 tox inactive and TGFb inhibitor inactive.
For CCO[C@@H]1OC(C(=O)N2CCCCCCC2)=C[C@H](c2ccc(C(F)(F)F)cc2)[C@H]1CCCO the results were IL-1B inflam inh inactive, TDP1 cell noCPT 23µM, DT40 TDP1 CPT inconclusive, HepG2 tox inactive, TGFb inhibitor inconclusive and TDP1 block inactive.
O=S1(=O)CC(N2CCN(CCO)CC2)CN1Cc1cn(Cc2ccccc2C(F)(F)F)nn1 (stereo not drawn) was read as IL-1B inflam inh inactive, TDP1 cell noCPT inactive, DT40 TDP1 CPT inactive, HepG2 tox inactive and TGFb inhibitor inactive.
`CCOC(=O)c1scc(-c2ccc(C)cc2)c1S(=O)(=O)N1CCN(c2ccccc2F)CC1` gave TDP1 cell noCPT 18µM, DT40 TDP1 CPT 15µM, HepG2 tox inactive, TGFb inhibitor inactive and TDP1 block inactive.
For COc1ccc(OCC(=O)NC(=O)c2ccccc2OC)c([N+](=O)[O-])c1 the results were IL-1B inflam inh inactive, TDP1 cell noCPT inactive, DT40 TDP1 CPT inactive, HepG2 tox inactive, TGFb inhibitor inconclusive and TDP1 block inactive[0.505 µM].
Screening CN(C)c1ccc(Cn2ccc3ccccc32)cc1 returned TDP1 cell noCPT 22µM, DT40 TDP1 CPT inactive, HepG2 tox inactive and TGFb inhibitor inconclusive.
c1ccc(Cn2nnc3c(N4CCCCCC4)ncnc32)cc1 was read as IL-1B inflam inh inactive, TDP1 cell noCPT 16µM, DT40 TDP1 CPT inconclusive, HepG2 tox inactive, TGFb inhibitor inactive and TDP1 block inactive.
For O=C(COc1ccccc1C(=O)N/N=C\c1ccc(O)c(O)c1)N/N=C/c1ccc(O)c(O)c1 the results were IL-1B inflam inh inactive, TDP1 cell noCPT inconclusive, DT40 TDP1 CPT 16.4µM, HepG2 tox inactive, TGFb inhibitor inconclusive and TDP1 block inactive.
Cc1nc(N2CCN(Cc3nc4ccccc4[nH]3)CC2)c2oc3ccccc3c2n1 was read as IL-1B inflam inh inconclusive, TDP1 cell noCPT 18µM, DT40 TDP1 CPT inconclusive, HepG2 tox inactive, TGFb inhibitor inconclusive and TDP1 block inactive.
Screening COc1ccc(NC(=O)c2sc3nc4c(cc3c2N)CCCCCC4)cc1 returned TDP1 cell noCPT inconclusive, DT40 TDP1 CPT inconclusive, HepG2 tox inactive and TGFb inhibitor inconclusive.
Screening Cc1cc(Cl)ccc1NC(=S)NC1CCCC1 returned IL-1B inflam inh inactive, TDP1 cell noCPT 21µM, DT40 TDP1 CPT inconclusive, HepG2 tox inactive and TGFb inhibitor inactive.
